# Most compounds without a hit are left out; they make up all but 1.4% or so of the library.
# FadD28 FP inh – inhibitors of FadD28 bisubstrate probe binding, primary screen, biochemical, fluorescence polarization, single point; actives 0.22% (n = 360,000); Mycobacterium tuberculosis FadD28 fatty-acid-AMP ligase; inhibition, % at 12.5 µM; in the data active = inhibition above about 8.5%, passing the limit was not always enough
# Vc quorum ag – inducers of Vibrio cholerae quorum light production without autoinducers, primary screen, BH1578 luxS cqsA deficient, single point; actives 0.16% (n = 350,000); V. cholerae BH1578 lux reporter, luminescence, 6 h; activation, % at 18.7 µM; in the data active = activation mostly above about 9.7%, no sharp cut-off
# PrP UTR inh – inhibition of PrP 5' UTR reporter expression; actives 0.35% (n = 340,000); inhibition, % (no concentration beside the values); AID 488862, 2010; cell-based PrP 5' UTR mRNA reporter, plate reader; in the data active = inhibition above about 52%; also: 0 = median of the neutral control wells
# PrPC surface inh – inhibitors of human cell surface prion protein PrPC, primary screen, cell-based, TR-FRET. inhibition, % at 13.8 µM. Major prion protein (Homo sapiens), P04156. TR-FRET read-out. actives 0.43% (n = 370,000). AID 720596, 2013; in the data active = inhibition above about 24%; also: 0% = median of the test wells and 100% = reference compound wells
# PriA SSB inh – inhibitors of Klebsiella pneumoniae PriA binding to SSB C-terminal tail, primary screen, biochemical, AlphaScreen. AlphaScreen SSBct-PriA binding, biotinylated peptide. inhibition, % at 33 µM. actives 0.6% (n = 430,000). AID 1272365, 2023; in the data active = inhibition mostly above about 37%, no sharp cut-off; inactive = mostly below about 20%;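 also: plate controls were negative control peptide for no effect and reference peptide for full effect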
# PrPC confirm – confirmation of inhibitors of cell surface human prion protein, confirmation, cell-based, TR-FRET | shares compounds with PrPC surface inh | cell surface PrPC level | inhibition, % at 13.8 µM | actives 65% (n = 1,500) | AID 743200, 2013; in the data active = inhibition above about 25%
# LD9 tox – cytotoxicity in LD9 cells, cytotoxicity control for cell surface PrPc inhibitor project, cell-based, luminescence, high throughput; shares compounds with PrPC surface inh; luminescence viability; inhibition, % at 13.8 µM; actives 29% (n = 1,500); in the data active = inhibition above about 9.5%
# An asterisk follows results filed as active; i = inactive; ? = inconclusive; . = no result shown.
SMILES,FadD28 FP inh,Vc quorum ag,PrP UTR inh,PrPC surface inh,PriA SSB inh,PrPC confirm,LD9 tox
COc1ccc(Nc2nnc(-c3ccc(O)cc3)c3ccccc23)cc1C(N)=O,-1,0,-6,94*,-5,99*,3
CC(C)(C)c1ccc(S(=O)(=O)Nc2ccc(C(O)(C(F)(F)F)C(F)(F)F)cc2)cc1,-7,-1,.,26*,.,4,-4
C[C@@]12C(=O)Nc3ccc(Cl)cc3C(=O)N1[C@H]1c3cc(Cl)ccc3OC[C@@H]1[C@@H]2c1ccccc1,0,i,-5,26*,-2,16,-8
COc1ccc(-c2nn(C)c3sc(C(=O)NCc4ccco4)cc23)cc1OC,-3,-8,-3,10,-4,.,.
Cc1cc2cc(CNC(=O)c3cccc(Cl)c3)ccc2n1C,.,.,.,.,-8,.,.
COc1cccc(OCc2cc(C(=O)N(C)Cc3nc4ccccc4[nH]3)no2)c1,0,i,-72,29*,-10,39*,2
Cc1ccc(N2CCN(N=C/C=C/c3ccccc3)CC2)cc1,.,.,.,.,2,.,.
CC(=O)NC(c1ccc2ccccc2c1)c1ccc2cccnc2c1O (stereo unspecified),0,i,41,38*,9,25*,31*
COCCNC(=O)CSc1cc(-c2ccccc2)c2ccc(OC)cc2n1,-11,i,7,33*,7,37*,-6
CCC(C)Nc1nc(-c2c[nH]c3ccccc23)cs1 (stereo unspecified),0,0,-10,-9,37,.,.
Cc1ccc(NC(=O)Cn2nc(C)c3cnn(-c4cccc(Cl)c4)c3c2=O)cc1Cl,.,.,.,.,1,.,.
Cc1ccc(S(=O)(=O)N2[C@@H](c3cccc(Cl)c3)C(C(=O)O)=CC[C@H]2c2cccc(C)c2)cc1,?,0,-27,-8,-9,.,.
Cc1ncc(CO)c(C=NNC(=O)c2cc3c(s2)CCCC3)c1O,.,.,.,.,7,.,.
CN1CCN([C@@H](CNC(=O)C(=O)NCc2ccccc2Cl)c2ccc3c(c2)OCO3)CC1,.,.,.,.,-13,.,.
COc1ccc2c(c1)C(=O)N1[C@H]3c4cc(C)ccc4OC[C@@H]3[C@H](c3ccccc3)[C@]1(C)C(=O)N2,-3,1,-15,34*,6,23,-6
N#Cc1nc(Cc2cccc3ccccc23)oc1N1CCOCC1,2,0,-15,.,34,.,.
N#CC(C#N)=C1C=CC=CN1/C(=C\c1ccco1)C(=O)c1ccccc1,0,0,-19,74*,-1,67*,79*
CCN(CC)C(=S)Nc1cc(C(=O)OC)ccc1C(=O)OC,0,0,3,25*,0,4,-6
COc1ccc(S(=O)(=O)CCC(=O)N2CC(=O)Nc3ccccc32)cc1,.,.,.,.,-4,.,.
CC1CCc2cc(F)cc3c(O)c(C(=O)NCC4CCCO4)c(=O)n1c23 (stereo unspecified),1,i,-15,31*,-7,40*,-5
COc1ccccc1-c1nnc(Nc2nc3c(OC)cccc3s2)o1,-1,-2,37,42*,0,69*,40*
CCCn1nnnc1NCc1ccccc1OCC,0,0,-9,3,0,.,.
O=C(Nc1ccc2c(c1)OCO2)c1cc(C2CCCN(C(=O)CCc3ccccc3)C2)on1 (stereo unspecified),-4,0,.,38*,.,25*,-1
O=c1c2nc(N3CCCCC3)sc2c(-c2cccs2)nn1CCc1ccccc1,.,.,.,.,-3,.,.
O=C(Nc1cccnc1)c1cccc(S(=O)(=O)N2CCc3ccccc32)c1,-7,0,-10,3,-4,.,.
SMILES,FadD28 FP inh,Vc quorum ag,PrP UTR inh,PrPC surface inh,PriA SSB inh,PrPC confirm,LD9 tox
Cc1cc(NC(=O)C(=O)NCC2CCN(C3CCCC3)CC2)c2ccccc2n1,.,.,.,.,-5,.,.
COc1cc(OC)cc(C(=O)N[C@H](C(=O)Nc2nc(-c3cc(OC)ccc3OC)cs2)C(C)C)c1,-10,1,-18,26*,5,30*,-8
COc1cc(C2Nc3ccccc3C(=O)N2c2ccccc2)c(Br)cc1OCC(=O)O (stereo unspecified),0,0,-12,26*,-9,18,-3
c1ccc(Cn2nnnc2C(c2cccs2)N2CCCCCC2)cc1 (stereo unspecified),-1,0,-27,28*,-31,22,1
Cn1cccc1[C@@H](O)CCNC(=O)C(C)(C)Oc1ccc(Cl)cc1,.,.,.,.,2,.,.
O=C(Cn1ncccc1=O)N1CC(S(=O)(=O)c2ccc(F)cc2)C1,.,.,.,.,-20,.,.
O=C(Nc1ccc(N2CCN(C(=O)c3ccccc3)CC2)cc1)c1ccc(Br)o1,0,i,-12,14,20,.,.
CCOc1ccc(CC(=O)NCc2ccc3c(c2)cc(C)n3C)cc1,1,-1,-21,55*,6,-2,-9
O=C(NCCc1csc2nc(-c3cccs3)nn12)c1ccc2c(c1)OCO2,.,.,.,.,8,.,.
CC(=O)Oc1ccc(C(=O)Nc2cccc(C(=O)c3ccc(C)c(C)c3)c2)cc1,-2,0,0,35*,2,14,6
COc1ccc2[nH]c3c(NCCC4=CCCCC4)ncnc3c2c1,-1,-1,-69,41*,9,40*,22*
C=C1c2cccc(O)c2C(=O)C2C(=O)[C@]3(O)C(=O)C(C(N)=O)C(=O)[C@@H](N(C)C)[C@@H]3[C@@H](O)[C@H]12 (stereo partly specified),3,i,-19,40*,11,-2,0
CN(C)c1ccc(NS(=O)(=O)c2cc(Cl)ccc2Cl)cc1,0,0,-19,5,35,.,.
N#CC(C(=O)C(c1ccccc1)c1ccccc1)c1nc2ccccc2s1 (stereo unspecified),.,.,.,.,-8,.,.
CC(=O)Nc1ccc(SCC(=O)Nc2ccc(OC(F)(F)F)cc2)nn1,.,.,.,.,-13,.,.
CCOc1ccc(C(=O)c2c(N)c(C(=O)Nc3ccccc3C(F)(F)F)c3ccccn23)cc1,.,.,.,.,-14,.,.
CCCc1nnsc1C(=O)NCC(O)c1csc2ccccc12 (stereo unspecified),.,.,.,.,-30,.,.
CC(C)(C)C(=O)NC(=S)NNC(=O)c1sc2ccccc2c1Cl,-3,0,-18,.,4,.,.
CC1CN(C(=O)CCc2cc(C(C)(C)C)c(O)c(C(C)(C)C)c2)CC(C)O1 (stereo unspecified),-3,-3,-11,26*,1,29*,18*
CCOC(=O)c1sc(Nc2nc3c(OC)cccc3s2)cc1C,-3,0,-17,40*,-13,48*,-7
CC1=CC(=O)C=C/C1=C(\c1ccc(O)cc1C)c1ccccc1S(=O)(=O)O,.,.,.,.,-14,.,.
CCN(Cc1ccncc1)C(=O)CCc1nnc(CCc2ccc(OC)cc2)o1,0,i,-13,6,-7,.,.

# Screening results (PubChem)
